Screening results as filed in PubChem.
Tau ThT inhib: inhibitors of human tau fibril formation, thioflavin T binding; P10636; recombinant tau K18 P301L, heparin-induced fibrillization, ThT fluorescence; 270,000 tested, 2.1% active; Potency, µM (titrated, usually from 57.4 µM), without a hit: top-dose activity, negative = inhibition, usual class: inhibitors; note: potency is the fitted concentration of half-maximal effect; nearly all actives have a fitted effect of over 55% in size
Target sequence (P10636 561-689 P618L limits assumed): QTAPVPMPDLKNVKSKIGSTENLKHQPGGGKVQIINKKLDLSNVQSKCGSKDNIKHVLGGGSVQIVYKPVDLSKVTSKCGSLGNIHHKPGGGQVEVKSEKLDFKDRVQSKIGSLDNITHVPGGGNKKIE
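Aggregation was driven by heparin (20 uM final) acting on recombinant tau […] bearing P301L in 100 mM sodium acetate pH 7; fibrils were detected with Thioflavin T.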
KDM4E inh: inhibitors of human JMJD2E histone demethylase | B2RXH2 | JMJD2E catalytic domain, FDH-coupled NADH fluorescence (FDH is formaldehyde dehydrogenase) | Potency, µM (doses to about 57.1 µM), inactives show top-dose activity change, negative = inhibition, hits mostly inhibitors | 230,000 tested, 1.6% active | AID 2147; active = well fitted inhibition curve with a large enough effect, not every such curve was filed as active; inconclusive = small, poorly fitted or top-dose-only effect, or another doubt; inactive = no such curve, though single readings can be large or run the other way;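 note: potency is the fitted concentration of half-maximal effect; 0% = wells with enzyme and -100% = buffer wells without enzyme; nearly all actives have a fitted effect of over 50% in size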
Target sequence (B2RXH2 1-337 limits assumed): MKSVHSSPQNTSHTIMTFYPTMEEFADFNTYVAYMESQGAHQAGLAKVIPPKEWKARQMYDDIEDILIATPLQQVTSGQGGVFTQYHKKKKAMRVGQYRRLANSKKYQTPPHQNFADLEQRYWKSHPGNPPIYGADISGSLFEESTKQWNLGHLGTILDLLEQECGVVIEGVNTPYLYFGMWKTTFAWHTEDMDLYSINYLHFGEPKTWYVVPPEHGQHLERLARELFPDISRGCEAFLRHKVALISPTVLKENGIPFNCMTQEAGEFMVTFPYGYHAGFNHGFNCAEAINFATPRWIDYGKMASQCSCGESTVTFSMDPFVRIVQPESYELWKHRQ
FBPA coupling cs: inhibits coupling enzyme system, counter-screen for aldolase hits. coupling enzyme system counterscreen, AmpLite Red fluorescence. 290,000 tested, 0.67% active. activity change, negative = inhibition, % at 58.2 µM, hits read low; in the data active = activity change below about -30%
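Final compound at 57.5 uM, incubated 10 min at RT with coupling enzyme reagent (glyceraldehyde-3-phosphate), then 20 min with substrate and AmpLite Red detection. Fluorescence read at 525/598 nm; tests interference with the coupling assay, not aldolase inhibition.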
Tau fibril FP: tau fibrillization inhibition (FP). Potency, µM (series often up to 57.7 µM), for inactives: top-dose activity, negative = inhibition, actives largely listed as inhibitors. K18 P301L tau heparin fibrillization, Alexa594 FP, 6 h. 280,000 tested, 0.39% active; note: potency is the fitted concentration of half-maximal effect; nearly all actives have a fitted effect of over 55% in size
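Steps: dispense K18 P301L tau (15 uM plus 0.24 uM Alexa 594 tracer, final) in pH 7 sodium acetate; add compound; add heparin (20 uM final); incubate 6 hr, 37 C; add ThT (30 uM final); after 1 hr ambient, read FP.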
Tau fluor cs: counter-screen for tau fibril formation inhibitors. tau K18 P301L (four-repeat tau fragment) Alexa594 fluorescence, heparin fibrillization. 280,000 tested, 0.93% active. Potency, µM (titrated, usually from 57.7 µM), for inactives: at the highest dose activity change, negative = decrease. AID 1463; note: potency is the fitted concentration of half-maximal effect; nearly all actives have a fitted effect of over 55% in size
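Human K18 P301L tau (15 uM unlabeled plus 0.24 uM Alexa 594-labeled, final) in 100 mM sodium acetate pH 7 was mixed with compound and 20 uM heparin and incubated 6 hr at 37 C.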
* hit, by the source's call; ? = inconclusive; · = no result shown; ! = not confirmed by another sample; [ ] = dose if it differs, or a comment. Only some compounds are listed: those with a hit (about 3% of all), similar ones and a draw of the others. Unless noted, calls come from the whole dose curve; as a rule, active = well fitted curve in the direction sought with a large enough effect; inconclusive = small, poorly fitted or top-dose-only effect, or another doubt; inactive = no such curve, though single readings can be large; an effect the other way counts as inactive or inconclusive. Unless noted, % is set by controls: 0 for no effect and ±100 for the full control effect.

SMILES	Tau ThT inhib	KDM4E inh	FBPA coupling cs	Tau fibril FP	Tau fluor cs
CC(C)c1cc(-c2nc(-c3ccc(Cl)cc3)no2)n[nH]1	?	·	·	-5%	?
O=S(=O)(NCc1ccc(F)cc1)c1ccc2[nH]c3c(c2c1)CCCCC3	-1%	·	·	-5%	16µM*[quencher]
C=CC(C1=CC(=O)C(OC)=C(OC)C1=O)c1ccccc1 (configuration not stated)	13µM*	?	-80*	?	25µM*[quencher]
C/C(=N\NC(=O)c1ccc(C)cc1C)c1ccc2c(c1)Nc1ccccc1S2	14µM*	-1%	0	?	18µM*[quencher]
CC(C)Oc1ccc(CNC(=O)C2CCN(C(=O)N3CCOc4ccc(Cl)cc43)CC2)cc1	?	·	·	-7%	?
CCOc1ccc(C2C(C(=O)OC)=C(C)NC3=C2C(=O)c2ccccc23)cc1OC (configuration not stated)	?	·	·	-5%	16µM*[quencher]
COc1cc(OC)c2c(c1C(CCN1CCN(c3ccccc3)CC1)c1ccc(N(C)C)cc1)OC(=O)CC2c1ccc(N(C)C)cc1 (configuration not stated)	·	·	0	·	·
O=C(O)c1cncc(Br)c1	-8%	8%	-1	3%	-12%
N#Cc1c(/N=C/c2cccs2)sc2c1CCC2	2.8µM*	-2%	-4	-3%	-23%
Cc1ccc2c(c1)C(=O)c1c(C(=O)O)cccc1-2	-16%	-8%	6	0%	6%
CCCS(=O)(=O)c1c(S(=O)(=O)CCC)c2c(N)cccn2c1C(=O)c1ccc(F)cc1	?	-15%	-38*	1%	-26%
COc1cc(O)c(C(C)=O)c(CC(=O)O)c1	?	25µM*	-21	-7%	-11%
COc1cccc(/C=N/NC(=O)C[n+]2ccccc2)c1O	?	14µM*	0	-10%	-5%
O=C(O)/C=C/c1ccc(O)c(O)c1	?	0.56µM*!	-30*!	-10%	-21%
O=C(/C=C/c1ccc(O)c(O)c1)O[C@H](Cc1ccc(O)c(O)c1)C(=O)O	13µM*	?	-35*	?	14µM*[quencher]
COc1cc2c(cc1OC)-c1cc3nc4ccccc4nc3n1C(C)(C)C2	?	4.5µM*	-3	?	?
CC(C)C1=CC(=Nc2ccc(S(N)(=O)=O)cc2)C=C(C(C)C)C1=O	·	·	-43*	·	·
CN1c2ccccc2C(C)(C)[C@]12C=Cc1cc(O)ccc1O2	22µM*	-11%	-9	-1%	?
COc1ccc(/C=C/C(=O)c2ccc(O)cc2)cc1	?	3%	6	-3%	-11%
CCN1C(=O)[C@H]2[C@H]3[C@H](O)[C@H](O)C/C(=N/O[C@@H]4O[C@@H](COC(C)=O)[C@@H](OC(C)=O)[C@@H](OC(C)=O)[C@H]4OC(C)=O)[C@@H]3CC[C@@H]2C1=O	0%[11.5 µM]	·	3	-2%[11.6 µM]	-2%[11.6 µM]
COc1ccc(-n2nc3cc(C)c(N)c(Br)c3n2)cc1	14µM*	?	-50*	?	?
COc1cc(/C=C2\SC(N)=NC2=O)cc(Cl)c1O	·	·	-3	·	·
CCOc1ccc(C(=O)NCCc2sc(-c3ccc(OC)c(OC)c3)nc2C)cc1	?	·	·	-3%	-11%
COc1cccc(-n2cc(C(=O)Nc3cc(OC)c(OC)c(OC)c3)c3ccccc3c2=O)c1	-5%	·	·	-4%	-7%
COC(=O)c1c(NS(=O)(=O)c2ccccc2)csc1C	-14%	-2%	-34*	-3%	-23%
SMILES	Tau ThT inhib	KDM4E inh	FBPA coupling cs	Tau fibril FP	Tau fluor cs
CCC[C@@H]1CC2=CC(=O)CC[C@]2(C)[C@H]2CC[C@@]3(C)[C@@H](CC[C@@]34CCC(=O)O4)[C@H]12	·	·	1	·	·
O=C(C1CCN(c2ncnc3c2sc2cccc(F)c23)CC1)N1CCCC1	?	1%	-44*	2%	-14%
Cc1ccc(SCc2nc(-c3ccc(C(=O)Nc4cc(C)ccc4C)cc3)oc2C)cc1	-18%	·	·	-12%	-20%
CC#CCN1c2ccccc2[C@]23C[C@@H](C(=O)OC)N(C(=O)CC(C)C)C2=NC(C(=O)OC)=C(C(=O)OC)[C@H]13	3%[11.5 µM]	1%[11.4 µM]	0	-1%[11.6 µM]	1%[11.6 µM]
CCc1ccc(CNC(=O)c2sc3ncccc3c2-n2c(C)ccc2C)cc1	-9%	·	·	-1%	-2%
COc1cccc(NC(=O)CSc2nc3ccc(NC(=O)c4ccco4)cc3s2)c1	9%	·	·	?	16µM*[quencher]
CCCNC(=S)Nc1cccc(C(F)(F)F)c1	-8%	-2%	1	5%	-10%
COc1cccc(F)c1C(=O)NC(=O)Nc1ccc2nc(C)oc2c1	·	?	-31*	?	?
Cc1c(CN2CCCC(C)C2)c(O)n(CCO)c(=O)c1C#N (configuration not stated)	-4%	14%	2	4%	-2%[2.34 µM]
CC(C)C(N)C(=O)O (configuration not stated)	4%	·	·	-4%	0%
CC1CC(=O)c2c(cc3c(-c4c(O)cc(O)c5c(O)c6c(cc45)OC(C)CC6=O)c(O)cc(O)c3c2O)O1 (configuration not stated)	?	8.9µM*	-8	?	?
COc1ccc(-c2noc(CSc3nnc(-c4ccncc4)n3-c3cccc(C)c3)n2)cc1OC	-11%	·	·	2%	-8%
O=c1cc(N=Nc2ccc(Cl)cc2)[nH]c(=O)[nH]1	11µM*	?	-26	?	?
CN1CCC(=O)N(C(CSc2ccc(Br)cc2)c2ccccc2)CC1 (configuration not stated)	·	·	8	·	·
O=C(CCCN1C(=O)/C(=C/c2ccco2)SC1=S)Nc1cccc(C(=O)O)c1	16µM*	?	-15	-14%	-18%
CC1CN(C(=O)N2CCC(C(=O)NC3CCCCCC3)CC2)c2cc(Cl)ccc2O1 (configuration not stated)	20µM*	·	·	?	?
O=C1C2=C(S[C@@H]3O[C@H](CO)[C@@H](O)[C@H](O)[C@H]3O2)C(=O)c2ccccc21	?	4%	-40*	?	-15%
